Where “and” joins values, the source holds several entries; their conditions need not be identical. Equal values may be shown once. The panel holds about 79,000 compounds, 15% with a hit somewhere; the sample as a whole holds those more often. A structure can be active in one record and inactive in another. Calls of active or inactive are those of the source. Rule as the data show it: active = growth inhibition above about 70%; inactive = the rest.
How the values were obtained:
[1] = NCI Yeast Anticancer Drug Screen. Data for the wt1 strain (AID 149);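 also: 0% = growth of vehicle-treated wt1 cultures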; conditions: S. cerevisiae wt1 strain (SPY 50644) growth inhibition, stronger effect = higher value
Summary of the method: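 Growth inhibition read against vehicle controls after compound exposure of the wt1 yeast strain.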

[2] = NCI Yeast Anticancer Drug Screen. Data for the rad50EPP+ strain (AID 151);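 also: 0% = growth of vehicle-treated control cultures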; conditions: S. cerevisiae rad50 mutant strain, stronger effect = higher value
Summary of the method: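 rad50EPP+ yeast treated with test compounds. Readout: growth vs vehicle control.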

[3] = NCI Yeast Anticancer Drug Screen. Data for the mgt1 strain (AID 153); conditions: S. cerevisiae mgt1 mutant growth inhibition, stronger effect = higher value
Summary of the method: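 Growth inhibition relative to vehicle controls was scored for the mgt1 yeast strain after compound exposure.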

[4] = NCI Yeast Anticancer Drug Screen. Data for the rad50 strain (AID 155);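 also: 0% = growth of vehicle-only cultures of the same strain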; conditions: S. cerevisiae rad50 strain growth inhibition, stronger effect = higher value
Summary of the method: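 Readout: growth inhibition relative to vehicle-treated cultures. Compound exposure was carried out in a genetically defined yeast strain deficient in DNA damage repair.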

[5] = NCI Yeast Anticancer Drug Screen. Data for the mec2-1 strain (AID 157); conditions: S. cerevisiae mec2-1 strain, stronger effect = higher value
Summary of the method: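 Growth inhibition is read against vehicle-treated controls after compound exposure of the mec2-1 yeast strain, which is defective in DNA damage repair or cell cycle control.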

[6] = NCI Yeast Anticancer Drug Screen. Data for the rad14 strain (AID 159);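 also: 0% = growth of vehicle-treated control cultures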; conditions: S. cerevisiae rad14 strain growth inhibition, stronger effect = higher value
Summary of the method: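 Growth inhibition vs vehicle controls; genetically altered yeast strain (DNA damage repair defect) treated with test compounds.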

[7] = NCI Yeast Anticancer Drug Screen. Data for the sgs1 mgt1 strain (AID 161);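 also: 0% = growth of cultures given vehicle only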; conditions: S. cerevisiae sgs1 mgt1 strain, stronger effect = higher value
Summary of the method: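 Percent growth inhibition was derived by comparing compound-exposed mutant yeast with vehicle-exposed cultures. The strain carries alterations in DNA damage repair.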

[8] = NCI Yeast Anticancer Drug Screen. Data for the cln2 rad14 strain (AID 165);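 also: 0% = growth equal to vehicle treated cultures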; conditions: S. cerevisiae cln2 rad14 strain, stronger effect = higher value
Summary of the method: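 Growth inhibition, relative to vehicle-treated controls, is the read-out. The test organism is a yeast strain with defined genetic alterations, cln2 rad14.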

[9] = NCI Yeast Anticancer Drug Screen. Data for the bub3 strain (AID 167); conditions: S. cerevisiae bub3 mutant strain, stronger effect = higher value
Summary of the method: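 Readout: yeast growth inhibition, expressed relative to vehicle-only wells. The test organism is a mutant strain from a panel with lesions in DNA repair or checkpoint genes.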

[10] = NCI Yeast Anticancer Drug Screen. Data for the wt2 strain (AID 169);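 also: 0% = growth of vehicle-treated yeast cultures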; conditions: S. cerevisiae wt2 strain growth inhibition, stronger effect = higher value
Summary of the method: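 Compound exposure of yeast; growth compared with vehicle controls; inhibition reported.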

[11] = NCI Yeast Anticancer Drug Screen. Data for the mlh1 strain (AID 171);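 also: 0% = growth of vehicle-treated control cultures of the same strain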; conditions: S. cerevisiae mlh1 strain growth inhibition, stronger effect = higher value
Summary of the method: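 Compounds are applied to a genetically altered yeast strain, and its growth is compared with that of vehicle-treated cultures to give percent inhibition.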

[12] = NCI Yeast Anticancer Drug Screen. Data for the sgs1 strain (AID 173);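 also: 0% = growth of vehicle-only control cultures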; conditions: S. cerevisiae sgs1 mutant, stronger effect = higher value
Summary of the method: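 Compounds applied to genetically altered yeast; growth compared with vehicle-treated cultures to give % inhibition.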

[13] = NCI Yeast Anticancer Drug Screen. Data for the mlh1 rad18 strain (AID 175); conditions: S. cerevisiae mlh1 rad18 strain growth inhibition, stronger effect = higher value
Summary of the method: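 Cells of a genetically altered yeast strain, deficient in DNA damage repair, were treated with compound. Their growth was then compared with that of vehicle-treated cultures to give inhibition.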

[14] = NCI Yeast Anticancer Drug Screen. Data for the rad18 strain (AID 177); conditions: S. cerevisiae rad18 mutant growth inhibition, stronger effect = higher value
Summary of the method: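 Compounds are applied to a repair-deficient yeast strain, and growth is compared with that of vehicle-treated cultures to give percent inhibition.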

[15] = at 5.0 µM (retest, dose inferred, filed as 0.5)
[16] = at 50.0 µM (retest, dose inferred, filed as 5.0)

Measured: growth inhibition

COc1ccc(OC)c(/C=C/[N+](=O)[O-])c1
-38% (inactive) and 97% (active): [5]; [16]
-45% (inactive) and 76% (active): [8]; [16]
active: [1]; at 100.0 µM 71% | [2]; at 11.0 µM 74% | [2]; at 33.0 µM 86% | [2]; at 100.0 µM 99% | [3]; at 100.0 µM 100% | [4]; at 33.0 µM 86% | [4]; [16] 86% and 95% | [4]; at 50.0 µM 99.4% | [4]; at 100.0 µM 99% | [5]; at 50.0 µM 99.7% and 98.8% | [5]; at 100.0 µM 99% | [6]; at 100.0 µM 100% | [7]; at 50.0 µM 91.3% and 99% | [8]; at 50.0 µM 98.8% and 98.4% | [9]; at 50.0 µM 99% | [9]; at 100.0 µM 99% | [10]; at 100.0 µM 85% | [11]; at 100.0 µM 98% | [12]; at 100.0 µM 100% | [13]; at 50.0 µM 97.9% and 99.5% | [14]; at 100.0 µM 96%
inactive: [1]; at 1.2 µM -6% | [1]; at 3.7 µM -7% | [1]; at 11.0 µM -9% | [1]; at 33.0 µM 7% | [2]; at 1.2 µM 29% | [2]; at 3.7 µM 59% | [3]; at 1.2 µM 0% | [3]; at 3.7 µM -2% | [3]; at 11.0 µM 2% | [3]; at 33.0 µM 23% | [4]; at 1.2 µM 11% | [4]; at 3.7 µM 21% | [4]; [15] -83% and 19% | [4]; at 11.0 µM 48% | [5]; at 1.2 µM 1% | [5]; at 3.7 µM 2% | [5]; [15] -46% and 9% | [5]; at 11.0 µM 7% | [5]; at 33.0 µM 30% | [6]; at 1.2 µM 5% | [6]; at 3.7 µM 7% | [6]; at 11.0 µM 15% | [6]; at 33.0 µM 39% | [7]; [15] -53% and 12% | [7]; [16] 1% and 64% | [8]; [15] -60% and 2% | [9]; at 1.2 µM 0% | [9]; at 3.7 µM 6% | [9]; [15] -57% and 35% | [9]; at 11.0 µM 13% | [9]; at 33.0 µM 25% | [10]; at 1.2 µM 0% | [10]; at 3.7 µM -1% | [10]; at 11.0 µM -2% | [10]; at 33.0 µM 15% | [11]; at 1.2 µM 10% | [11]; at 3.7 µM -2% | [11]; at 11.0 µM 8% | [11]; at 33.0 µM 28% | [12]; at 1.2 µM -1% | [12]; at 3.7 µM 18% | [12]; at 11.0 µM 29% | [12]; at 33.0 µM 54% | [13]; [15] -114% and 37% | [14]; at 1.2 µM 5% | [14]; at 3.7 µM 13% | [14]; at 11.0 µM 20% | [14]; at 33.0 µM 49%
-33% (inactive) and 79% (active): [9]; [16]
-53% (inactive) and 95% (active): [13]; [16]
